Results as given in PubChem BioAssay (Tox21).
Where “and” joins values, the source holds several entries; their conditions need not be identical. Equal values may be shown once. Results filed as inconclusive are left out. Where a structure was tested more than once in an assay, its records may differ in their call. Calls of active or inactive are those of the source. Unless noted, calls follow the shape of the dose curve; as a rule, active = well fitted curve in the direction sought with a large enough effect in the repeat runs; inconclusive = weak or mixed curves; inactive = no such curve, though single readings can be large; an effect the other way counts as inactive or inconclusive.

Assays:
[1] = qHTS assay to identify small molecule agonists of the estrogen receptor alpha (ER-alpha) signaling pathway in the presence of an antagonist - cell viability counter screen (AID 1259386);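 also: series mostly up to about 92 µM; cells exposed to compounds for 22 h at 37 °C before the viability read; nearly all actives have a fitted effect of over 30% in size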
Summary of the method: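 Cytotoxicity was measured in parallel with the ERE-luciferase agonist screen, in the same wells. The cells were VM7Luc4E2, which endogenously express ER-alpha, and treatment was with compounds plus 10.0nM ICI-182,780 for 22hr.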

[2] = biological target: Progesterone receptor (Homo sapiens) (UniProt P06401); test: qHTS assay to identify small molecule agonists of the progesterone receptor (PR) signaling pathway (AID 1346784; calls by dose curve; also: nearly all actives have a fitted effect of over 30% in size; also: potency is read from the fitted curve at half-maximal effect)
Summary of the method: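 The screen uses PR-UAS-bla HEK 293T cells in charcoal-stripped serum (2%). Compounds are applied for 16 hr at 37C after a 6 hr pre-incubation, and reporter activity is detected with a FRET beta-lactamase substrate after 2 hr at room temperature.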

[3] = qHTS assay to identify small molecule antagonists of the progesterone receptor (PR) signaling pathway - cell viability counter screen (AID 1346798); also: nearly all actives have a fitted effect of over 50% in size; also: potency is read from the fitted curve at half-maximal effect
Summary of the method: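 Viability was determined by ATP-based luminescence (CellTiter-Glo) in PR-UAS-bla HEK293T cells cultured in 2% charcoal-stripped serum and incubated 16 hr with compounds under R5020 stimulation.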

[4] = qHTS assay to identify small molecule agonists of the progesterone receptor (PR) signaling pathway - cell viability counter screen (AID 1346799; calls by dose curve; also: nearly all actives have a fitted effect of over 45% in size; also: potency is read from the fitted curve at half-maximal effect)
Summary of the method: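 Viability was scored by ATP luminescence (CellTiter-Glo, 30 min, room temperature) in the same wells used for the reporter readout, after 16 hr compound exposure of PR-UAS-bla HEK293T cells.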

[5] = qHTS assay to identify small molecule antagonists of the TGF-beta/Smad signaling pathway - cell viability counter screen (AID 1346824); also: nearly all actives have a fitted effect of over 50% in size
Summary of the method: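 SBE-bla HEK 293T cells, incubated overnight, then compound plus 0.25 ng/mL TGF-beta1 (stock added) for 5 hr at 37 C. Viability was read in the same wells by CellTiter-Glo luminescence after 30 min at room temperature.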

[6] = qHTS assay to identify small molecule agonists of the TGF-beta/Smad signaling pathway - cell viability counter screen (AID 1346829); also: top concentration of the series differs between compounds; nearly all actives have a fitted effect of over 45% in size
Summary of the method: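 HEK 293T SBE-bla line, 5 hr compound exposure at 37 C, multiplexed CellTiter-Glo viability read by luminescence.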

[7] = qHTS assay to identify small molecule agonists of the TGF-beta/Smad signaling pathway (AID 1346859; active = well fitted activation curve with a large enough effect in the signal ratio in the repeat runs, not every such curve was filed as active; the % refers to the signal ratio; also: series mostly up to about 77 µM)
Summary of the method: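 Dual-wavelength fluorescence (460/530 nm emission) quantified beta-lactamase expression under the Smad binding element in HEK 293T cells following 5 hr compound treatment at 37 C.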

[8] = biological target: Thyrotropin-releasing hormone receptor (Homo sapiens) (UniProt P34981); test: qHTS assay to identify small molecule antagonists of the thyrotropin-releasing hormone receptor (TRHR) signaling pathway (AID 1346877; active = well fitted inhibition curve with a large enough effect in the repeat runs, not every such curve was filed as active; also: series mostly up to about 51 µM)
Summary of the method: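 Antagonism is measured as suppression of the calcium response to 1 nM TRH in TRHR-HEK293 cells that have been dye-loaded for 2 h at 37 °C after overnight plating. Each compound is tested at 15 concentrations in triplicate.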

[9] = biological target: Thyrotropin-releasing hormone receptor (Homo sapiens) (UniProt P34981); test: qHTS assay to identify small molecule agonists of the thyrotropin-releasing hormone receptor (TRHR) signaling pathway (AID 1346891; calls by dose curve;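 also: HEK293 cells expressing TRHR with calcium dye readout; series mostly up to about 58 µM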)
Summary of the method: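 Kinetic fluorescence (3 min, 1 s intervals) reported intracellular calcium after compound transfer onto TRHR-Hek293 cells pre-loaded with dye for 2 h at 37 °C.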

[10] = Human pregnane X receptor (PXR) small molecule agonists, qHTS cell viability counter screen (AID 1346977); also: nearly all actives have a fitted effect of over 50% in size; also: potency is read from the fitted curve at half-maximal effect
Summary of the method: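 HepG2 cells stably carrying the PXR-Luc reporter are cultured with 5% charcoal-stripped FBS and treated with compounds for 24hr. CellTiter-Fluor is added at 23hr and fluorescence is read after 1hr.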

[11] = Caspase-3/7 induction in HepG2 cells by small molecules, qHTS assay (AID 1346978); also: nearly all actives have a fitted effect of over 15% in size; also: potency is read from the fitted curve at half-maximal effect
Summary of the method: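 Wild-type HepG2 cells, 2,000/well, settled 5 hr at 37 C and 5% CO2, then compound-treated for 17 hr; caspase-3/7 activity read by luminescent Caspase-Glo 3/7 after 30 min at room temperature.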

[12] = Caspase-3/7 induction in CHO-K1 cells by small molecules, qHTS cell viability counter screen (AID 1346979); also: nearly all actives have a fitted effect of over 35% in size; also: potency is read from the fitted curve at half-maximal effect
Summary of the method: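 Seeding: 1,500 CHO-K1 cells/well. Rest: 5hr, 37C. Treatment: compounds in DMSO, 16hr. Read: CellTiter-Fluor, 1hr, fluorescence.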

[13] = Caspase-3/7 induction in CHO-K1 cells by small molecules, qHTS assay (AID 1346980); also: nearly all actives have a fitted effect of over 15% in size
Summary of the method: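 Wild-type CHO-K1 cells exposed to compounds for 17hr at 37 C, 5% CO2. Caspase-3/7 activity then measured by Caspase-Glo 3/7 luminescence after 30min at room temperature.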

[14] = biological target: Nuclear receptor subfamily 1 group I member 2 (Homo sapiens) (UniProt O75469); test: Human pregnane X receptor (PXR) small molecule agonists, qHTS assay (AID 1346982); also: nearly all actives have a fitted effect of over 35% in size; also: potency is read from the fitted curve at half-maximal effect
Summary of the method: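 Cells: HepG2 stably carrying PXR-Luc. Medium held 5% charcoal-stripped FBS. Compounds in DMSO added after 5 hr plating, incubated 24 hr, then luminescence quantified with ONE-Glo.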

[15] = biological target: Cytochrome P450 2D6 (Homo sapiens) (UniProt P10635); test: Cytochrome P450 Family 2 Subfamily D Member 6 (CYP2D6) small molecule antagonists: luciferase reporter qHTS assay (AID 1671196); also: nearly all actives have a fitted effect of over 50% in size; also: potency is read from the fitted curve at half-maximal effect
Summary of the method: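 Enzyme and proluciferin substrate were first combined with test chemical for 10 min at room temperature. Adding NADPH regeneration solution started a 1 h reaction, stopped with luciferin detection reagent and read by luminescence 20 min later.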

[16] = biological target: Progesterone receptor (Homo sapiens) (UniProt P06401); test: qHTS assay to identify small molecule antagonists of the progesterone receptor (PR) signaling pathway (AID 1346795; active = well fitted inhibition curve with a large enough effect in the signal ratio in the repeat runs, not every such curve was filed as active; the % refers to the signal ratio)
Summary of the method: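 After 6 hr plating at 37C in 2% stripped-serum medium, PR-UAS-bla HEK293T cells got compounds, then 1 nM R5020. Sixteen hours later, LiveBLAzer substrate was applied for 2 hr at room temperature and fluorescence was recorded.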

[17] = biological target: Nuclear receptor subfamily 1 group I member 2 (Rattus norvegicus) (UniProt Q9R1A7); test: Rat pregnane X receptor (rPXR) activation by small molecules, qHTS assay (AID 1346983); conditions: rPXR luciferase reporter cells, One-Glo luminescence, 24 h; max activation: stronger effect = higher value; also: nearly all actives have a fitted effect of over 20% in size; also: potency is read from the fitted curve at half-maximal effect
Summary of the method: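 Cell-based rPXR activation assay: rPXR cells, 2,000 per well, rested 5hr at 37 C, then exposed to compounds in DMSO for 24 hr at 37 C. Luciferase activity read by One-Glo luminescence after 30 min at room temperature.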

[18] = biological target: Nuclear receptor subfamily 1 group I member 2 (Homo sapiens) (UniProt O75469); test: CYP3A4 induction through human pregnane X receptor (PXR) by small molecules, qHTS assay (AID 1346984); also: nearly all actives have a fitted effect of over 40% in size
Summary of the method: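 Quantitative HTS in DPX-2 cells, i.e. HepG2 transfected with PXR response element and CYP3A4-promoter luciferase. Compounds in DMSO incubated 24hr at 37C; then P450-Glo CYP3A4 substrate, 3uM final, 3hr; One-Glo luminescence.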

[19] = biological target: Nuclear receptor subfamily 1 group I member 2 (Homo sapiens) (UniProt O75469); test: Human pregnane X receptor (PXR) activation by small molecules, qHTS assay (AID 1346985); also: nearly all actives have a fitted effect of over 40% in size
Summary of the method: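 DPX-2 cells (HepG2 co-transfected with a PXR response element and a CYP3A4-promoter luciferase construct) were seeded at 2,000 per well, rested 5 hr at 37C, then exposed to DMSO-dissolved compounds for 24 hr. Activation was read as luciferase luminescence.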

[20] = Caspase-3/7 induction in HepG2 cells by small molecules, qHTS cell viability counter screen (AID 1346981); also: nearly all actives have a fitted effect of over 30% in size; also: potency is read from the fitted curve at half-maximal effect
Summary of the method: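 Cell viability is measured as a cytotoxicity counter screen alongside the Caspase-Glo 3/7 readout in identical wells. Wild-type HepG2 cells are treated with test compounds for 16 hr at 37 C before CellTiter-Fluor addition and a 1-hr incubation.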
% is scaled to controls: 0 for no effect and ±100 for the full control effect.

Cytochrome P450 2D6 (Homo sapiens), sequence (P10635 whole entry, looked up): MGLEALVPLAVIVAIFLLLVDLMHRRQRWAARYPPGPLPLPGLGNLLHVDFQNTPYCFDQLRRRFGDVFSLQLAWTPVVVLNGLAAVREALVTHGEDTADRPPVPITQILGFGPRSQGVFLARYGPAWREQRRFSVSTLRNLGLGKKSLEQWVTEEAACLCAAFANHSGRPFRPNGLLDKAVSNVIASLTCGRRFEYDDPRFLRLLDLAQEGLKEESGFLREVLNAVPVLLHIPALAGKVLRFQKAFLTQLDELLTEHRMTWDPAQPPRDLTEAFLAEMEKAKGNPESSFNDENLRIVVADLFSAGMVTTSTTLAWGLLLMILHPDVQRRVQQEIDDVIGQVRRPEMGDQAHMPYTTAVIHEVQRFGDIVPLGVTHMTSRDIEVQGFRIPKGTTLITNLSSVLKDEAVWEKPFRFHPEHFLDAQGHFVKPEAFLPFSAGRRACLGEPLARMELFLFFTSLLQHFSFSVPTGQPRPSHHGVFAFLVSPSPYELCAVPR
Progesterone receptor (Homo sapiens), sequence (P06401 whole entry, looked up): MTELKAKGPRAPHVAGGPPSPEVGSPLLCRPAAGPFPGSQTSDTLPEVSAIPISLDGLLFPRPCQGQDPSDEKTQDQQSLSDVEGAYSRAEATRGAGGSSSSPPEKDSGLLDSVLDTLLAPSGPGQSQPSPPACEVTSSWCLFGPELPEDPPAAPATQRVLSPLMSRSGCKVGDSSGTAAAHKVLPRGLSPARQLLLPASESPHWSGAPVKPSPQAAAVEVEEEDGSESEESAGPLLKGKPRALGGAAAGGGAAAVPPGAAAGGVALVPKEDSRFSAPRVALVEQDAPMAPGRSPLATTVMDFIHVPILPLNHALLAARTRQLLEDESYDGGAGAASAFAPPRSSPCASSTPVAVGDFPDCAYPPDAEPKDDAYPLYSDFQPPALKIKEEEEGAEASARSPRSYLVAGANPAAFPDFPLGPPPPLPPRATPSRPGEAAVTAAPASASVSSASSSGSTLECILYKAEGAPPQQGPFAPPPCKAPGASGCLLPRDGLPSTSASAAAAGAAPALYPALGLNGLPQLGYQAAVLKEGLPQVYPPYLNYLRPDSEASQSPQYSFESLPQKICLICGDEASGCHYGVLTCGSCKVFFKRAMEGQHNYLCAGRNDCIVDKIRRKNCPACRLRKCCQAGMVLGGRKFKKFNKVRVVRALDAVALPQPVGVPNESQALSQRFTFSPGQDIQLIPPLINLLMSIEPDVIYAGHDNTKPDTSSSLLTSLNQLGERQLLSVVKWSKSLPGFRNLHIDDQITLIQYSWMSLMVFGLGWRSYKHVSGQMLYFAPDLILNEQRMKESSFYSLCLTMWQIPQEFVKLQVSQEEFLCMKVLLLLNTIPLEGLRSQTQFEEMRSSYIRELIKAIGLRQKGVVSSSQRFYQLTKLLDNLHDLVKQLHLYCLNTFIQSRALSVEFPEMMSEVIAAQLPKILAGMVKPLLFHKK
Thyrotropin-releasing hormone receptor (Homo sapiens), sequence (P34981 whole entry, looked up): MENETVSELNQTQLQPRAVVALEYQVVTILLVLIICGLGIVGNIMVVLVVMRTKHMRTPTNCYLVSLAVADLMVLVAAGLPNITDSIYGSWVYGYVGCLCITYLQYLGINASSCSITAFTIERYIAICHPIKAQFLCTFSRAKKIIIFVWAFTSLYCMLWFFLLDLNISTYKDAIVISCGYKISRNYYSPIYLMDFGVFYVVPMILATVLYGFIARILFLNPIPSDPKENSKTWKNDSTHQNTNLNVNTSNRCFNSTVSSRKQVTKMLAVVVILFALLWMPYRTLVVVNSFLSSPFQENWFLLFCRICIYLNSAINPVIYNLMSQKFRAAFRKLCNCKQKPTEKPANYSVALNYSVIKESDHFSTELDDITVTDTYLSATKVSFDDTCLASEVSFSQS
Nuclear receptor subfamily 1 group I member 2 (Homo sapiens), sequence (O75469 whole entry, looked up): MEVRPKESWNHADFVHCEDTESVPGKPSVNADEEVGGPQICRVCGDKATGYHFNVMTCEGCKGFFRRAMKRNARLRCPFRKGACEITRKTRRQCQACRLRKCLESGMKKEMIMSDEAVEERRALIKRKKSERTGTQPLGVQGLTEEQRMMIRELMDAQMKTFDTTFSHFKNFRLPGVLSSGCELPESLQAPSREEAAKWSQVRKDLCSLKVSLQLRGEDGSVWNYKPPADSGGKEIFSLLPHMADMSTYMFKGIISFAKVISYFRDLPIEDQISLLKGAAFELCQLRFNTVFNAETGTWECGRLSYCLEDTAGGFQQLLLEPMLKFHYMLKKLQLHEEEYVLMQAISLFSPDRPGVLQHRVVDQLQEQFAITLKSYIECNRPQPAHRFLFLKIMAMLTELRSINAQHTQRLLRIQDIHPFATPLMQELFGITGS
Nuclear receptor subfamily 1 group I member 2 (Rattus norvegicus), sequence (Q9R1A7 whole entry, looked up): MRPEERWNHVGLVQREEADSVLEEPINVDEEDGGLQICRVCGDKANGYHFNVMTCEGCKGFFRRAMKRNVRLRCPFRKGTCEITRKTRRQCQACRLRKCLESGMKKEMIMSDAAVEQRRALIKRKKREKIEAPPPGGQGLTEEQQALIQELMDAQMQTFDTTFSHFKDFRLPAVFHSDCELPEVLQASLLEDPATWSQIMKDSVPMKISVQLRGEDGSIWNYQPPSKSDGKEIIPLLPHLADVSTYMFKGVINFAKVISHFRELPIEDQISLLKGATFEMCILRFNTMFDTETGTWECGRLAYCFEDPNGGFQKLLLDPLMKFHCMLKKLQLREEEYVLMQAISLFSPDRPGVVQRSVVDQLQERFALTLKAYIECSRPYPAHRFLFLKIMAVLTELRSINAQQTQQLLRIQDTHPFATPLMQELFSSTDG

Cc1cccc(Nc2ccccc2C(=O)O)c1C
inactive: Potency [1] | Potency [2] | Potency [3] | Potency [4] | Potency [5] | Potency [6] | outcome [7] | Potency [8] | Potency [9] | Potency [10] | Potency [11] | Potency [12] | Potency [13] | Potency [15]
48.6 µM (active) and inactive: Potency [14]

CC(=O)Oc1c(C)c(C)c2c(c1C)CC[C@@](C)(CCC[C@H](C)CCC[C@H](C)CCCC(C)C)O2
inactive: Potency [1] | Potency [2] | Potency [16] | Potency [3] | Potency [5] | Potency [6] | outcome [7] | Potency [8] | Potency [9] | Potency [10] | Potency [11] | Potency [12] | Potency [13] | Potency [14] | max activation [17] -0.642% and -1.19% | Potency [18] | Potency [19] | Potency [15]

COc1cc([C@H]2Oc3cc([C@H]4Oc5cc(O)cc(O)c5C(=O)[C@@H]4O)ccc3O[C@@H]2CO)ccc1O
60.9 µM (active) and inactive: Potency [12] | Potency [20] | Potency [14]
inactive: Potency [1] | Potency [2] | Potency [3] | Potency [4] | Potency [5] | Potency [6] | Potency [8] | Potency [9] | Potency [10] | Potency [11] | Potency [13] | max activation [17] -6.88% | Potency [18] | Potency [19]

O=C(CCCN1CCC(O)(c2ccc(Cl)cc2)CC1)c1ccc(F)cc1
54.5 µM (active) and inactive: Potency [11]
active: Potency [10] 27.3 µM and 23.7 µM
61.1 µM (active) and inactive: Potency [12]
inactive: Potency [1] | Potency [3] | Potency [5] | Potency [6] | outcome [7] | Potency [8] | Potency [9] | Potency [13]
48.6 µM (active) and inactive: Potency [20]

c1ccc2c(c1)ccc1ncccc12
active: Potency [14] 60.7 µM and 61.1 µM | Potency [15] 7.91 µM
inactive: Potency [1] | Potency [2] | Potency [3] | Potency [4] | Potency [5] | Potency [6] | outcome [7] | Potency [8] | Potency [9] | Potency [10] | Potency [11] | Potency [12] | Potency [13] | Potency [20]

C=C[C@@]1(C)CC(=O)[C@]2(O)[C@@]3(C)[C@@H](O)CCC(C)(C)[C@@H]3[C@H](O)[C@H](OC(C)=O)[C@@]2(C)O1
inactive: Potency [1] | Potency [2] | Potency [5] | Potency [6] | outcome [7] | Potency [10] | Potency [11] | Potency [13]
active: Potency [3] 24.3 µM and 15 µM | Potency [4] 12.2 µM and 16.8 µM | Potency [12] 68.6 µM | Potency [17] 5.01 µM

ClC/C=C/CCl
inactive: Potency [1] | Potency [2] | Potency [16] | Potency [3] | Potency [5] | Potency [6] | outcome [7] | Potency [8] | Potency [9] | Potency [11] | Potency [12] | Potency [13] | Potency [20] | Potency [14]
62.8 µM (active) and inactive: Potency [15]

CC(=O)O[C@]1(C(C)=O)CC[C@H]2[C@@H]3C=C(Cl)C4=CC(=O)CC[C@]4(C)[C@H]3CC[C@@]21C
active: Potency [12] 61 µM
inactive: Potency [1] | Potency [16] | Potency [3] | Potency [5] | Potency [6] | Potency [8] | Potency [9] | Potency [10] | Potency [11] | Potency [13] | Potency [18] | Potency [19] | Potency [15]

NCCN
inactive: Potency [1] | Potency [2] | Potency [3] | Potency [4] | Potency [5] | Potency [6] | outcome [7] | Potency [10] | Potency [11] | Potency [12] | Potency [13] | Potency [14] | max activation [17] -1.7% | Potency [18] | Potency [19]

Cc1ccc(C(C)(C)C)c(O)c1
inactive: Potency [1] | Potency [2] | Potency [16] | Potency [3] | Potency [5] | Potency [6] | outcome [7] | Potency [8] | Potency [9] | Potency [10] | Potency [13] | Potency [20] | Potency [14]
active: Potency [12] 66.4 µM

CC(=O)[C@H]1CC[C@H]2[C@@H]3CC=C4C[C@@H](O)CC[C@]4(C)[C@H]3CC[C@]12C
inactive: Potency [1] | Potency [16] | Potency [3] | Potency [5] | Potency [6] | outcome [7] | Potency [10] | Potency [11] | Potency [12] | Potency [13] | Potency [20] | max activation [17] -3.68% | Potency [18] | Potency [19] | Potency [15]
active: Potency [2] 4.85 µM | Potency [14] 24.3 µM and 23.7 µM

CC(C)[N+](C)(CCOC(=O)C1c2ccccc2Oc2ccccc21)C(C)C
active: Potency [15] 100 nM and 195 nM
inactive: Potency [2] | Potency [16] | Potency [3] | Potency [5] | Potency [6] | outcome [7] | Potency [8] | Potency [9] | Potency [10] | Potency [11] | Potency [12] | Potency [13] | Potency [20] | Potency [14] | max activation [17] 0.826% | Potency [18] | Potency [19]
